Experimental data from the supplement of paper PMC12350171.
Counter-ions that a name gives are not always drawn. Values without a mark were called inactive.

How the values were obtained:
Conditions in all cases: 20 µM
[1] = tested on: Salmonella enterica typhimurium; test: growth AUC normalised to DMSO control (fraction of control); higher = less growth inhibition, active = hit call of the paper
Method in brief: (§1)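 Pathogens passaged twice anaerobically were inoculated at a starting OD578 of 0.01 into pre-reduced mGAM plates with drug at 20 μM and 1% DMSO, sealed with breathable membranes. Haemophilus parainfluenzae medium was supplemented with hemin and NAD. OD578 was read hourly for 24 h, with three biological replicates. Growth-curve AUC was computed by the trapezoidal rule up to the exponential-to-stationary transition and normalised to DMSO controls on the same plate.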

Shigella flexneri = test: as above
Method in brief: as §1

Vibrio cholerae = test: as above
Method in brief: as §1

[2] = tested on: Yersinia pseudotuberculosis; test: as above
Method in brief: as §1

P. vulgatus RND KO = test: growth AUC normalised to DMSO control (median) (fraction of control); higher = less growth inhibition, active = hit call of the paper
Method in brief: (§2)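 Each strain went through two overnight passages under anaerobic conditions before growth in mGAM in 96-well plates, starting at OD578 0.01, with each compound from the approved-drug library at 20 μM and 1% DMSO. Inside an anaerobic incubator, OD578 was recorded every hour for 24 h. Growth curves were cut off at entry into stationary phase, and the area under the curve was calculated by the trapezoidal rule and normalised to vehicle wells on the same plate. Reported values are medians of three biological replicates.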

P. vulgatus WT = test: as above
Method in brief: as §2

[3] = tested on: S. enterica typhimurium WT; test: as above
Method in brief: as §2

[4] = tested on: S. enterica typhimurium tolC KO; test: as above
Method in brief: as §2
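For growth AUC normalised to DMSO control (median) in this document: active when median AUC fell below 0.1.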

Structure (SMILES) | growth AUC normalised to DMSO control [1] | growth AUC normalised to DMSO control (Shigella flexneri) | growth AUC normalised to DMSO control (Vibrio cholerae) | growth AUC normalised to DMSO control [2] | growth AUC normalised to DMSO control (P. vulgatus RND KO) | growth AUC normalised to DMSO control (P. vulgatus WT) | growth AUC normalised to DMSO control [3] | growth AUC normalised to DMSO control [4]
C[C@]12C=CC(=O)C=C1CC[C@@H]1[C@@H]2C(=O)C[C@@]2(C)[C@H]1CC[C@]2(O)C(=O)CO [Prednisone] | 1.01 | 0.994 | 1 | 1.01 | 1.02 | 1.02 | 0.994 | 0.999
CC(CCc1ccc(O)cc1)NCCc1ccc(O)c(O)c1 (stereo not given) [Dobutamine hydrochloride] | 0.988 | 0.976 | 0.99 | 1 | 0.993 | 0.999 | 1.01 | 0.998
COC(=O)C1=C(C)NC(C)=C(C(=O)OCC(C)C)C1c1ccccc1[N+](=O)[O-] (stereo not given) [Nisoldipine] | 1.01 | 1 | 1.01 | 0.991 | 0.945 | 0.981 | 1.01 | 0.95
CCCC(=O)Nc1ccc(OCC(O)CNC(C)C)c(C(C)=O)c1 (stereo not given) [Acebutolol hydrochloride] | 1 | 0.995 | 1.01 | 1.01 | 1.01 | 1.01 | 1 | 1.01
CC(=O)OCC(CCn1cnc2cnc(N)nc21)COC(C)=O [Famciclovir] | 1.02 | 1.01 | 1.04 | 1.01 | 1.03 | 1.03 | 1 | 0.976
O=C(O)CCNC(=O)c1ccc(/N=N/c2ccc(O)c(C(=O)O)c2)cc1 [Balsalazide disodium salt] | 1.03 | 1.03 | 1.05 | 1 | 1.02 | 1.08 | 0.996 | 1.02
COc1nc(C)nc(Cl)c1NC1=NCCN1 [Moxonidine] | 1.01 | 1.03 | 1.04 | 1.02 | 0.994 | 0.995 | 1 | 0.999
CC(=O)Oc1cccc2c1C(=O)c1c(OC(C)=O)cc(C(=O)O)cc1C2=O [Diacerein] | 1 | 0.997 | 0.784 (active) | 1.01 | 0.0327 (active) | 0.324 | 0.995 | 0.38
Cn1cnc2c1c(=O)[nH]c(=O)n2C [Theobromine] | 1.03 | 1.08 | 1.04 | 1.03 | 1.02 | 1.03 | 1.01 | 1.01
Cc1c(N)c(=O)n(-c2ccccc2)n1C [Ampyrone] | 0.996 | 0.998 | 0.965 | 0.986 | 1.04 | 1 | 1 | 1
CN(C)C(=N)NC(=N)N [Metformin hydrochloride] | 1 | 1.01 | 1.02 | 0.983 | 1.01 | 0.996 | 1 | 1
CC(=O)N(CC(O)CN(C(C)=O)c1c(I)c(C(=O)NCC(O)CO)c(I)c(C(=O)NCC(O)CO)c1I)c1c(I)c(C(=O)NCC(O)CO)c(I)c(C(=O)NCC(O)CO)c1I (stereo not given) [Iodixanol] | 0.977 | 0.943 | 0.99 | 0.977 | 1 | 0.98 | 0.996 | 1
CC[C@H]1OC(=O)[C@H](C)[C@@H](O[C@H]2C[C@@](C)(OC)[C@@H](O)[C@H](C)O2)[C@H](C)[C@@H](O[C@@H]2O[C@H](C)C[C@H](N(C)C)[C@H]2O)[C@](C)(O)C[C@@H](C)/C(=N\OCOCCOC)[C@H](C)[C@@H](O)[C@]1(C)O [Roxithromycin] | 0.84 (active) | 0.82 (active) | 0.0242 (active) | 0.954 | 0.0176 (active) | 0.0119 (active) | 0.899 | 0.0779 (active)
N=C(N)NCC1COC2(CCCCC2)O1 (stereo not given) [Guanadrel sulfate] | 0.979 | 0.964 | 0.983 | 0.985 | 0.965 | 0.969 | 0.994 | 0.99
CCN(CCCCOC(=O)c1ccc(OC)c(OC)c1)C(C)Cc1ccc(OC)cc1 (stereo not given) [Mebeverine hydrochloride] | 1.01 | 1.03 | 1.02 | 1.01 | 1.01 | 1.01 | 1 | 0.934
